Cruzain Triton = qHTS Assay for Promiscuous and Specific Inhibitors of Cruzain (with detergent); Potency, µM, most hits filed as inhibitors; AID 1478, 2009; purified cruzain, Z-FR-AMC fluorescence, 0.01% Triton; Cruzipain (Trypanosoma cruzi), P25779; 0.43% of 200,000 active; further: nearly all actives have a fitted effect of over 40% in size
Target sequence (P25779 123-467 limits assumed): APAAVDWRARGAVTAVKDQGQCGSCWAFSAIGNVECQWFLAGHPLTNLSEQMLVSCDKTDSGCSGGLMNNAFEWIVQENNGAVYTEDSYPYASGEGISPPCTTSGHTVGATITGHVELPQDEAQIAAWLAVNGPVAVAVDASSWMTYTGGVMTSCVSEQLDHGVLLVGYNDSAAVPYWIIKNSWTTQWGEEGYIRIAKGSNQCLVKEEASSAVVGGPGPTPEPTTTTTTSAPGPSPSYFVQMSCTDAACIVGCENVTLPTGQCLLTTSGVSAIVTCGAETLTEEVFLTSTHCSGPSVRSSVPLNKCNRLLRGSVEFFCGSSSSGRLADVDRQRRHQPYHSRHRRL
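Compounds were screened in titration against cruzain (1.5 nM) with 0.01% Triton X-100 to counter colloidal aggregation. Activity was the AMC fluorescence increase over 60 s after adding 2 uM Z-FR-AMC at pH 5.5.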
Cruzain noTriton = qHTS Assay for Promiscuous and Specific Inhibitors of Cruzain (without detergent); purified cruzain, Z-FR-AMC fluorescence, no detergent; Cruzipain (Trypanosoma cruzi), P25779; 2.3% of 200,000 active; Potency, µM, most hits filed as inhibitors; further: nearly all actives have a fitted effect of over 40% in size
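Detergent-free condition (0.00005% Triton X-100) in acetate buffer pH 5.5 with DTT. 1.5 nM enzyme and compound were pre-mixed 15 min, then 2 uM Z-FR-AMC substrate added; reaction progress from fluorescence change between first and third reads (60 s).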
Of the large screens only hits and unclear results are named; the others gave an inactive call. Only some compounds are listed: those with a hit (about 2.5% of all), similar ones and a draw of the others. The call rests on the fitted dose curve; in most records, active means well fitted curve in the direction sought with a large enough effect; inconclusive means small, poorly fitted or top-dose-only effect, or another doubt; inactive means no such curve, though single readings can be large; an effect the other way counts as inactive or inconclusive.

CC(CNC(=O)c1ccc2nc(CCc3ccccc3)oc2c1)c1ccccc1 (configuration not stated)	none
COc1ccc(/C=N/Nc2ccccc2)cc1Cn1nc(C)c([N+](=O)[O-])c1C	Cruzain noTriton 12.6µM
N#Cc1sc2nc(-c3cccs3)cc(-c3ccccc3)c2c1N	Cruzain noTriton 16µM
Cc1ccccc1NC(=O)N1CCc2c(sc3c2CCCC3)C1c1ccccc1 (configuration not stated)	Cruzain noTriton inconclusive
Cc1ccc(CN2CCSc3ccc(C(=O)Nc4ccc(Cl)cc4)cc32)cc1	Cruzain noTriton 7.9µM
Cc1ccc(N2C(=O)CS(=O)(=O)C23C(=O)N(Cc2ccc(Cl)cc2)c2ccccc23)cc1C (configuration not stated)	Cruzain noTriton 12.6µM
CC1Cc2cc(-c3csc(NC(=O)Cc4ccccc4)n3)ccc2N1S(C)(=O)=O (configuration not stated)	Cruzain noTriton inconclusive
CCOC(=O)c1scc(-c2ccccc2)c1S(=O)(=O)N1CCN(c2ccc(Cl)cc2)CC1	Cruzain noTriton inconclusive
CCc1cccc(C)c1NC(=O)Cn1cc2c(n1)CCCCC2	none
Brc1cc2c(cc1/C=N/Nc1nc3ccccc3s1)OCO2	Cruzain noTriton 20µM
COc1ccc(C(=O)Nc2oc(-c3ccccc3)c(-c3ccccc3)c2C#N)cc1	Cruzain noTriton 32µM
O=C(Cn1c(=O)n(Cc2ccc(C(=O)NCc3ccc4c(c3)OCO4)cc2)c(=O)c2ccccc21)Nc1ccccc1F	Cruzain noTriton 13µM
Cc1cccn2c(=O)c3cc(C(=O)Nc4ccc(Cl)c(Cl)c4)sc3nc12	none
CCCOc1ccc(/C=C/C(=O)Nc2ccc([N+](=O)[O-])cc2)cc1	none
Cc1ccc(-c2nc(-c3nccc4ccccc34)oc2-c2ccccc2)cc1	none
Cc1ccc(/C=C2\CCC3=C2OC(N)=C(C#N)C3c2ccc(C)cc2)cc1 (configuration not stated)	Cruzain noTriton 25µM
Cc1cccc(-c2nc(SCC(=O)Nc3ccc4c(c3)OCO4)c(-c3ccccc3)[nH]2)c1	Cruzain noTriton inconclusive
CCOc1cccc(C(=O)Nc2nc(-c3ccc(S(=O)(=O)N4CCOCC4)cc3)cs2)c1	Cruzain noTriton inconclusive
CC1=C(C)CS(=O)N(S(=O)(=O)c2ccccc2)C1 (configuration not stated)	none
CC1=C(c2ccc(C(C)C)cc2)S(=O)(=O)NC1=NCc1ccccc1C	none
Cc1ccc(NC(=O)Cn2c(=O)n(Cc3nc(-c4ccccc4)no3)c(=O)c3cc4c(cc32)OCO4)cc1C	Cruzain noTriton 10µM
COc1ccc(NC(=O)Cn2c(=O)n(Cc3nc(-c4ccccc4)no3)c(=O)c3cc4c(cc32)OCO4)cc1Cl	Cruzain noTriton inconclusive
O=C(c1cnccn1)N1CCC2(CCCN(C(c3ccccc3)c3ccccc3)C2)CC1	none
COc1ccc(-c2cc3nc(C)c(CCC(=O)N4CCN(c5cccc(Cl)c5)CC4)c(C)n3n2)c(OC)c1	none
COc1ccc(S(=O)(=O)c2c(C(=O)c3ccc(C)c(C)c3)cnc3ccc(F)cc23)cc1	Cruzain noTriton 12.6µM
COC(=O)c1sc(-c2ccccc2)cc1NC(=O)Nc1ccccc1Cl	Cruzain noTriton 10µM
Cc1ccc(C(=O)ON=C2CCN(c3ccc([N+](=O)[O-])cc3)CC2)cc1	Cruzain noTriton 32µM
Nc1nonc1-c1nc2ccccc2n1Cc1c(Cl)cccc1Cl	Cruzain noTriton 25.1µM
CCOC(=O)c1c(C)n(S(=O)(=O)c2ccc(C)cc2)c2ccc(NS(=O)(=O)c3ccc(C)cc3)cc12	Cruzain noTriton 4µM
CCOC(=O)c1cc(S(=O)(=O)Nc2cc(C)c(Cl)cc2OC)[nH]n1	none
CCOc1ccccc1NC(=O)CN1C(=O)COc2ccc(S(=O)(=O)N3CCCCCC3)cc21	none
CCOC(=O)N1CCN(C2CC(=O)N(c3ccc(C)cc3)C2=O)CC1 (configuration not stated)	none
CCCN(CCC)S(=O)(=O)c1ccc(C(=O)NNc2nc(-c3ccccc3)c3cc(Br)ccc3n2)cc1	Cruzain noTriton 10µM
CCOC(=O)c1c(NC(=O)c2cc(-c3ccc(Cl)s3)nc3ccccc23)sc(C(N)=O)c1C	none
CCOC(=O)c1ccc(NC(=O)Cn2cnc3sc(C(=O)OCC)c(C)c3c2=O)cc1	none
COc1ccc(-c2nnc(SCC(=O)Oc3cccc(C)c3C)o2)cc1	Cruzain noTriton inconclusive
COCCCN(C(C)=O)c1nc(-c2ccccc2)cs1	none
O=C(CCN1C(=O)/C(=C/C=C/c2ccccc2)SC1=S)Nc1nc2ccccc2s1	Cruzain noTriton 7.9µM
Cc1ccc(-n2c(C)cc(/C=N/NC(=O)Cn3c4ccccc4c(=O)c4ccccc43)c2C)cc1	Cruzain noTriton inconclusive
COc1cccc(/C=N/NC(N)=S)c1OCc1ccccc1Cl	Cruzain noTriton inconclusive
CCOc1cc(CNCCSc2nnnn2C)cc(Cl)c1OCc1ccc(Cl)cc1	none
CCCCOC(=O)c1ccc(-c2ccc(/C=N/NC(=S)NCC)o2)cc1	Cruzain noTriton 25.1µM
Cc1ccc(-c2cc(-c3ccccc3)c3c(N)c(S(C)(=O)=O)sc3n2)cc1	Cruzain noTriton inconclusive
Cc1ccc(C)c(CNC(=O)CN2C(=O)CSc3ccc(S(=O)(=O)N(C)C)cc32)c1	none
Cc1ccc(C)c(CN2C(=O)C3(OCCCO3)c3ccccc32)c1	none
Cc1ccc(S(=O)(=O)O[C@H]2CC(C(C)(C)C)CC[C@@H]2c2ccccc2)cc1 (some centres not stated)	none
CCOCCCn1c(=N)c(C(=O)NCC2CCCO2)cc2c(=O)n3cc(C)ccc3nc21 (configuration not stated)	Cruzain noTriton inconclusive
Cc1[nH]c2ccccc2c1/C=N/Nc1ccc([N+](=O)[O-])cc1S(=O)(=O)Nc1ccc(Cl)cc1	Cruzain noTriton 5µM
CCCN(C(=O)c1ccc2c(=O)n3c(nc2c1)CCCCC3)c1cccc(Cl)c1	Cruzain noTriton inconclusive
CCCOc1ccc(-c2c(C(=O)N/N=C/c3ccc(OCC)cc3)nnn2-c2nonc2N)cc1	Cruzain noTriton 10µM
Cc1cc(-c2csc(NC(=O)c3ccc(=O)n(C)n3)n2)c(C)n1CC1CCCO1 (configuration not stated)	Cruzain noTriton inconclusive
COc1ccc2c(c1)C(=O)[C@H](OC(=O)Nc1cc(OC)c(OC)c(OC)c1)[C@@H](c1ccc(OC)c(Br)c1)O2	none
Cc1cc(C(=O)CSc2nnc(-c3ccco3)o2)c(C)n1CC1COc2ccccc2O1 (configuration not stated)	Cruzain noTriton inconclusive
CN1CCN(c2ncc3nc(-c4ccccc4)c(=O)n(C4CC4)c3n2)CC1	Cruzain Triton 32µM, Cruzain noTriton 25µM
Cc1cc(C)n(/N=C/c2cccc([N+](=O)[O-])c2)c(=O)c1	none
COC(=O)CC[C@@H](C)[C@@H]1CC[C@@H]2[C@@H]3CC[C@H]4C[C@@H](O)CC[C@@]4(C)[C@@H]3CC[C@]21C	none
CCCN(CCC)c1nc(N)nc(-c2cc(Cl)ccc2OC)n1	Cruzain noTriton inconclusive
CCCCc1nc(NCc2ccccc2)c(C#N)c2c1COC(C)(C)C2	Cruzain noTriton 25µM
CCCCCOc1c(Cl)cc(C(=O)N(Cc2ccc(C)o2)C2CCS(=O)(=O)C2)cc1Cl (configuration not stated)	Cruzain noTriton inconclusive
O=C(Nc1ccccc1)Nc1nc(-c2ccc(Cl)cc2)cs1	Cruzain noTriton 15.8µM
Cc1ccc(CN2C(=O)C3(SCC(=O)N3c3ccc(C)c(C)c3)c3ccccc32)cc1 (configuration not stated)	Cruzain noTriton inconclusive
O=C(Oc1ccccc1)N1CCC2(CC1)CCN(c1ccccn1)CC2	none
O=C(Nc1cccc(Cl)c1Cl)c1ccc2c(c1)N(Cc1cccc(Cl)c1)C(=O)c1ccccc1S2(=O)=O	Cruzain noTriton 4µM
CC1CCN(c2nc3ccccc3nc2C(C#N)C(=O)NC2CCCCC2)CC1 (configuration not stated)	Cruzain noTriton 20µM
CC(C)c1ccc(CNc2nc(-c3ccco3)nn2S(=O)(=O)c2ccc3ccccc3c2)cc1	Cruzain noTriton 10µM
COc1cc(NC(=O)N2CCC3(CC2)Nc2cc(F)ccc2-n2cccc23)cc(OC)c1OC	Cruzain noTriton inconclusive

Screening results from PubChem BioAssay.
